A short description of test [1]: A CellTox Green Cytotoxicity Assay to monitor cytotoxicity in HepG2 cells - 0 hour (AID 1224882). Also: nearly all actives have a fitted effect of over 35% in size. Also: potency is read from the fitted curve at half-maximal effect. The essentials:
(§1)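 Continuous culture of HepG2 cells with a membrane-impermeant DNA dye; rising fluorescence marks dead cells. Compound exposure lasted up to 40 h at 37 C, with reads every 8 h from 0 h.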

Test [2] can be described thus: A CellTox Green Cytotoxicity Assay to monitor cytotoxicity in HepG2 cells - 32 hour (AID 1224883). Also: nearly all actives have a fitted effect of over 50% in size. The essentials: as §1
A short description of test [3]: A CellTox Green Cytotoxicity Assay to monitor cytotoxicity in HEK293 cells - 8 hour (AID 1224884). Also: nearly all actives have a fitted effect of over 35% in size. In outline:
(§2)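 Each value comes from one timepoint of a single continuous run in which HEK293 cells with CellTox Green were exposed to compound for up to 40 h at 37 C, dye fluorescence rising with cell death.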

Test [4] in a line: qHTS RealTime-Glo MT Cell Viability Assay in HepG2 cells - 16 hour (AID 1224885). Also: nearly all actives have a fitted effect of over 50% in size. The essentials: (§3)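 Tox21 10K library screened in qHTS format on HepG2 cells carrying RealTime-Glo reagents. Compounds were added after a 5 h preincubation, and the luminescent signal from continuous culture was measured repeatedly during 40 h treatment.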
For orientation: qHTS replaces the single test concentration by a dilution series.

The nature of test [5]: qHTS RealTime-Glo MT Cell Viability Assay in HEK293 cells - 24 hour (AID 1224886). Also: nearly all actives have a fitted effect of over 50% in size. Also: potency is read from the fitted curve at half-maximal effect. In outline:
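Luminescence generated by NanoLuc from substrate produced by living HEK293 cells served as the viability signal. Each value reflects the reading at its stated time point during continuous 40 h compound exposure at 37 C.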

Test [6] is described as follows: qHTS RealTime-Glo MT Cell Viability Assay in HEK293 cells - 8 hour (AID 1224887). Also: top concentration of the series differs between compounds; nearly all actives have a fitted effect of over 50% in size. In outline: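 qHTS format; HEK293 cells with NanoLuc/prosubstrate reagent, 37 C/5% CO2 for 5 h pre-dosing; compounds 23 nL in DMSO; luminescence at each time point reflects viable cells.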
Test [7] is described as follows: A CellTox Green Cytotoxicity Assay to monitor cytotoxicity in HEK293 cells - 16 hour (AID 1224888). Also: nearly all actives have a fitted effect of over 35% in size. In outline:
as §2

A short description of test [8]: qHTS RealTime-Glo MT Cell Viability Assay in HepG2 cells - 0 hour (AID 1224889). Also: nearly all actives have a fitted effect of over 50% in size. Also: potency is read from the fitted curve at half-maximal effect. In outline:
as §3

A short description of test [9]: A CellTox Green Cytotoxicity Assay to monitor cytotoxicity in HepG2 cells - 8 hour (AID 1224890). Also: nearly all actives have a fitted effect of over 45% in size. The essentials: as §1
A short description of test [10]: qHTS assay to identify small molecule antagonists of the estrogen receptor alpha (ER-alpha) signaling pathway using the BG1 cell line in the presence of 0.1 nM 17-beta-estradiol - cell viability counter screen (AID 1259241). Also: nearly all actives have a fitted effect of over 40% in size. The essentials:
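Cells were plated and left 24 hr, compounds in DMSO were pinned in, 17beta-estradiol was added to 0.1 nM final, and after 22 hr CellTiter-Fluor reagent was added for 30 min before fluorescence was read.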

Test [11] in a line: qHTS assay to identify small molecule antagonists of the androgen receptor (AR) signaling pathway using the MDA cell line in the presence of 0.5 nM R1881 - cell viability counter screen (AID 1259242). Also: nearly all actives have a fitted effect of over 45% in size. The essentials:
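Fluorescence from CellTiter-Fluor, which reports protease activity of live cells, was read 30 min after reagent addition to MDA-kb2 cells that had been incubated 16 hr with compound and 0.5 nM R1881.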

Test [12] addresses Androgen receptor (Homo sapiens) (UniProt P10275). Nature of the test: qHTS assay to identify small molecule antagonists of the androgen receptor (AR) signaling pathway using the MDA cell line in the presence of 0.5 nM R1881 (AID 1259243). Also: nearly all actives have a fitted effect of over 50% in size. In outline:
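Inhibition of R1881 (0.5 nM final) induced reporter signal was measured in human MDA-kb2 cells; note the MMTV promoter also responds to GR. Exposure lasted 16 hr at 37C.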

Test [13] addresses Estrogen receptor (Homo sapiens) (UniProt P03372). The test is described as follows: qHTS assay to identify small molecule antagonists of the estrogen receptor alpha (ER-alpha) signaling pathway using the BG1 cell line in the presence of 0.1 nM 17-beta-estradiol (AID 1259244). Also: nearly all actives have a fitted effect of over 50% in size. The essentials:
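Quantitative high-throughput screen in VM7Luc4E2 cells: compound plus 0.1 nM E2 (final), 22 h, 37C, 5% CO2; ONE-Glo added, 30 min room temperature, luminescence measured.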

Test [14] in a line: qHTS assay to identify small molecule phospholipidosis (PLD) inducers (AID 1259344; active = well fitted curve in the direction sought with a large enough effect; an effect the other way counts as inactive or inconclusive). In outline: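 Fluorescent phospholipid staining (LipidTOX Red) measured by automated microscopy in fixed HepG2 cells after 24 h treatment; nuclei counterstained with Hoechst 33342; amiodarone as reference inducer.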
A short description of test [15]: qHTS assay to identify small molecule agonists of the sonic hedgehog signaling (Shh) pathway - cell viability counter screen (AID 1259366). Also: nearly all actives have a fitted effect of over 50% in size. In outline: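 Cells are plated at 2,000 per well and left 4hr at 37C, 5% CO2 before compound addition. After 23hr of treatment, CellTiter-Fluor reagent is added for 1hr at 37C and fluorescence is measured.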
Test [16] can be described thus: qHTS assay to identify small molecule antagonists of the sonic hedgehog signaling (Shh) pathway - cell viability counter screen (AID 1259367). Also: nearly all actives have a fitted effect of over 55% in size. In outline: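 Using CellTiter-Fluor, viability of Gli1-Luc reporter 3T3 cells is read by fluorescence in the wells used for the Shh luciferase assay. Treatment lasts 23 hr with conditioned medium, then reagent 1 hr at 37C.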

Test [17] is described as follows: qHTS assay to identify small molecule agonists of the sonic hedgehog signaling (Shh) pathway (AID 1259368; calls by dose curve;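 also: NIH/3T3-derived 3T3Gli1-Luc cells carrying a stable Gli1-driven firefly luciferase reporter; series mostly up to about 92 µM; nearly all actives have a fitted effect of over 15% in size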). In outline:
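Luminescent signal was taken as a measure of Gli1-controlled luciferase expression in stably transfected NIH/3T3-derived cells that had been treated for 24 hr with compounds delivered in DMSO.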

The nature of test [18]: qHTS assay to identify small molecule antagonists of the sonic hedgehog signaling (Shh) pathway (AID 1259369; calls by dose curve; also: nearly all actives have a fitted effect of over 45% in size; also: potency is read from the fitted curve at half-maximal effect). In outline: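 Screening used 3T3Gli1-Luc cells at 2,000 per well, compounds delivered in DMSO, and conditioned medium as agonist stimulus; plates incubated 24hr at 37 C and 5% CO2 before a 30min luciferase step.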
Test [19] can be described thus: qHTS assay to identify small molecule HDAC inhibitors (AID 1259364). Also: nearly all actives have a fitted effect of over 45% in size. Also: potency is read from the fitted curve at half-maximal effect. In outline: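 Endogenous HDAC class I/II activity was measured in wild-type HCT-116 cells by HDAC-Glo luminescence after 2 h compound treatment.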
Test [20] can be described thus: qHTS assay to identify small molecule HDAC inhibitors - cell viability counter screen (AID 1259365). In outline:
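Counter screen in wild-type HCT-116 cells: compounds dissolved in DMSO are pin-transferred onto overnight-plated cells and left 2hr at 37C. ATP-based CellTiter-Glo luminescence then measures viable cells.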

The structures appear in SMILES notation. “And” between values parts separate entries of the source, which are not always exact repeats. Equal values may be shown once. Inconclusive results are not listed. Some structures have more than one record in an assay (separate samples or runs), and their calls can disagree. The source made the active and inactive calls. Unless noted, calls follow the shape of the dose curve; as a rule, active = well fitted curve in the direction sought with a large enough effect in the repeat runs; inconclusive = weak or mixed curves; inactive = no such curve, though single readings can be large; an effect the other way counts as inactive or inconclusive.

Chain of Androgen receptor (Homo sapiens) (P10275 whole entry, looked up): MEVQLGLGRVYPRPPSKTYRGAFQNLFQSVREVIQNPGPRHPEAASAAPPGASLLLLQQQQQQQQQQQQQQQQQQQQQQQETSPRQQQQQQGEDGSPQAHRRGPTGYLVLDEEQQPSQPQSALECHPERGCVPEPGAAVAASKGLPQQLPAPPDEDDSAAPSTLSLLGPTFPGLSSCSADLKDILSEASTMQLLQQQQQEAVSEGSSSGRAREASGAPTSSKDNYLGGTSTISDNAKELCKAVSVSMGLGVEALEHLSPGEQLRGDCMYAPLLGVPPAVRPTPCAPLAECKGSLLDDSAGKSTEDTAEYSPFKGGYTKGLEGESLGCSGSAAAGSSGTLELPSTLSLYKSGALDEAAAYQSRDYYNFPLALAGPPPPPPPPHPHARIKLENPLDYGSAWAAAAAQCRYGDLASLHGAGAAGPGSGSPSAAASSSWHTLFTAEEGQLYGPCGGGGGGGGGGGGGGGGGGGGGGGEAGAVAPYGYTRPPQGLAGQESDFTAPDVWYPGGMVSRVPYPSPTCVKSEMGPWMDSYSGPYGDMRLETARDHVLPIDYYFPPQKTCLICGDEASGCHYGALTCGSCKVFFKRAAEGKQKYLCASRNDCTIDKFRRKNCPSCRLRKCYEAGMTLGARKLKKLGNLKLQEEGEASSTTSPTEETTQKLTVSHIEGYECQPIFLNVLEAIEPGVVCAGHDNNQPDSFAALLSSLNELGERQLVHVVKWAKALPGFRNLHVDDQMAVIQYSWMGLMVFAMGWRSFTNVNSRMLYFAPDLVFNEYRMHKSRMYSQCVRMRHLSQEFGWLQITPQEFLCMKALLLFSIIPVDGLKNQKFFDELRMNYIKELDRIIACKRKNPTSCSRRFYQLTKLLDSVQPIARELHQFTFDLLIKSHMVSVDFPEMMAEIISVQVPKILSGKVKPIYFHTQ
Chain of Estrogen receptor (Homo sapiens) (P03372 whole entry, looked up): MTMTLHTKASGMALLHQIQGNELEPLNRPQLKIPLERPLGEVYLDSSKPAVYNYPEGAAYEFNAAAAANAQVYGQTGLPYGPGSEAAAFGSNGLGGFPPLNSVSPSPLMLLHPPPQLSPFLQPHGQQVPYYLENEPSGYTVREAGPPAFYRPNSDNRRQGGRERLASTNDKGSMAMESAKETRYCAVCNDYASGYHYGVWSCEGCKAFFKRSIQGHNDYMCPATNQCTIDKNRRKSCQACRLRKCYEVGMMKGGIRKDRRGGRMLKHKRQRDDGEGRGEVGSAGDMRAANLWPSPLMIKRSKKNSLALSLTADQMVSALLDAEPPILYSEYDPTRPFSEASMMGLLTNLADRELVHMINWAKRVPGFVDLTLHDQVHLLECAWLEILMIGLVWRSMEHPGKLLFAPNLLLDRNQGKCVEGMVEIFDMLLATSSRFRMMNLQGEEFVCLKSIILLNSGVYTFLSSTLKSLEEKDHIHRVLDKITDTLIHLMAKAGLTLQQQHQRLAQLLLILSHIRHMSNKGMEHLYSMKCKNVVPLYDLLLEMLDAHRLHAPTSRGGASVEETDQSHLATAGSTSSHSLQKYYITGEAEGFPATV

As to `Nc1nc(=S)c2[nH]cnc2[nH]1`, the Potency entry in test [1], in [2], in [3], in test [4], in [6] and in test [7] was “inactive” in each case. The Potency entry in test [8], in [9], in [10], in test [11], in test [12] and in test [13] was “inactive” in each case. Further, the Potency entry in test [14], in [15], in test [16] and in [17] was “inactive” each time. Moreover, the Potency in test [5] was 21.9 µM (active); in test [18] it was 842 nM (active) and 545 nM (active) and 596 nM (active).

Regarding `CC(=O)O[C@]1(C(C)=O)CC[C@H]2[C@@H]3C[C@H](C)C4=CC(=O)CC[C@]4(C)[C@H]3CC[C@@]21C`, the Potency result was “inactive and 37.9 nM (active)” in test [1]; 15.5 µM (active) in test [5]; 174 nM (active) and 301 nM (active) in test [8]; 19.3 µM (active) in test [18]. The Potency result in test [2], in [3], in test [4], in test [6], in test [7] and in test [9] was “inactive” throughout. The Potency entry in test [10], in [11], in [13], in test [14], in test [19] and in [20] was “inactive” each time. Besides, the Potency entry in test [15], in test [16] and in [17] was “inactive” throughout.

As to `Nc1ccc2cc3ccccc3cc2c1`, the Potency result in [1], in test [2], in test [3], in [4], in test [5] and in test [6] was “inactive” each time. Further, the Potency entry in test [7], in [8], in test [9], in test [10], in [11] and in test [13] was “inactive” in each case. Moreover, the Potency result in [20] and in [18] was “inactive” throughout.

For `NCCCCCC(=O)O`, the Potency entry in test [1], in test [2], in test [3], in test [4], in [5] and in test [6] was “inactive” throughout. Moreover, the Potency entry in test [7], in [8], in test [9], in test [10], in [11] and in test [13] was “inactive” throughout. In addition, the Potency result in test [14], in [19], in test [15], in test [16], in test [17] and in [18] was “inactive” throughout.

For the compound `CC(C)(O)CCC(C)(C)O`, the Potency entry in [1], in test [2], in test [3], in test [4], in test [5] and in [6] was “inactive” in each case. Further, the Potency result in test [7], in [8], in test [9], in test [10], in [11] and in test [12] was “inactive” in each case. Further, the Potency entry in [13], in test [19], in test [20], in test [15], in [16] and in test [18] was “inactive” each time.

Consider `CCn1c2ccccc2c2cc(N)ccc21`, for which the Potency result in test [1], in test [2], in [3], in test [4], in test [5] and in test [6] was “inactive” throughout. Further, the Potency entry in test [7], in test [8], in test [9], in test [10], in test [11] and in test [13] was “inactive” throughout. For the same compound, the Potency entry in test [20], in [15] and in test [16] was “inactive” in each case. The Potency result was “inactive and 27.3 µM (active)” in test [19]; 15.2 µM (active) and inactive in [18].

Turning to `CC(=O)C1=C(C)[C@@H]2C[C@@]3(C1)[C@H](C)CC[C@H]3C2(C)C`, the Potency entry in test [1], in test [2], in test [3], in [4], in test [5] and in test [6] was “inactive” each time. The Potency result in test [7], in [8], in [9], in test [10], in [11] and in test [13] was “inactive” each time. The Potency entry in test [19], in [20], in test [15], in test [16] and in test [18] was “inactive” throughout.

These data come from PubChem BioAssay (Tox21).
